# High-throughput results (PubChem BioAssay)
# A selection: hits, their analogues and other compounds. The true share with any hit is near 0.9%.
# CDC25B-CDK2 inh = primary biochemical HTRF screen for blockers of M-phase inducer phosphatase 2 binding to CDK2/cyclin A | P30305+P24941 | z-score (test concentration not listed) | HTRF CDC25B-CDK2/CyclinA binding, anti-His/anti-Flag; hits give high values | AID 1259370, 2018 | 94,000 tested, 0.72% active; in the data active = z-score above about 3.2
# HIV TAR-Tat = TAR RNA-Tat peptide displacers, HIV-1, primary screen, biochemical, FRET, FAM/TAMRA-labeled Tat. AID 1259389, 2018. 100,000 tested, 0.6% active. z-score (concentration not given with the values). HIV-1 TAR RNA, Tat peptide displacement FRET; hits give high values; active = z-score of 3 or more in at least 2 runs
# Active calls of the source: *; nt = not tested or not shown; ! = not active in a repeat.
SMILES,CDC25B-CDK2 inh,HIV TAR-Tat
Cc1cc(C)nc(-n2nc(-c3ccccc3)c3c2NC(=O)CSC3c2ccc(F)cc2)n1 (stereo not given),2.02,0.29
C=CCOC(=O)C1=C(C)OC(N)=C(C(=O)OC)C12C(=O)N(CC(=O)OC)c1ccccc12 (stereo not given),-0.66,nt
CCCCCCC(C)(C)c1ccc([C@H]2CCC[C@@H](O)C2)c(O)c1,nt,0.49
CC(N)[C@H](O)c1ccc(O)c(O)c1 (stereo not given in full),-3.3,nt
Nc1nc(N)nc(N)n1 (tested in a mixture with another compound),0.36,nt
Cc1c(N2CCNCC2)c(=O)n(C)c(=O)n1C,-2.24,2.09
C=CC[N+]12CN3CN(CN(C3)C1)C2,4.34*,nt
Cc1nccc2c1[nH]c1ccccc12,-1.22,19.1*
Nc1c(C(=O)NCc2ccccc2)c2nc3ccccc3nc2n1Cc1ccco1,12.3*,-4.34
CNCCc1c[nH]c2ccc(O)cc12,9.78*,nt
Cc1ccsc1C1C(C#N)=C(N)Oc2c1c(=O)oc1ccccc21 (stereo not given),0.08,nt
COc1cccc(C2C(C#N)=C(N)Oc3c2c(=O)oc2ccccc32)c1OC(=O)c1ccco1 (stereo not given),0.27,nt
Cc1cc2c(C(C)C)c(O)c(O)c(C=O)c2c(O)c1-c1c(C)cc2c(C(C)C)c(O)c(O)c(C=O)c2c1O,-0.45,25.5*!
N#CC1=C(N)Oc2c(c(=O)oc3ccccc23)C1c1cccc(OCc2ccccc2)c1 (stereo not given),-1.62,nt
CN(C)C(=O)Oc1ccc(Br)cc1C(=O)Nc1ccc(F)cc1,-1.27,nt
CCCCCn1cc(C(=O)c2ccc(CC)c3ccccc23)c2ccccc21,nt,-0.88
CCCCCn1c(N)c(C(=O)OC)c2nc3ccccc3nc21,1.75,0.97
Cc1c2ccncc2c(C)c2c1[nH]c1ccccc12,4.19*,-7.26
CCCCCn1cc(C(=O)c2ccc(C)c3ccccc23)c2ccccc21,nt,-1.54
CCn1nc(/C=C\c2ccccc2)nc2c(=O)n(C)c(=O)nc1-2,-1.59,1.48
CN1C(=O)C(Cc2nc3ccccc3c(=O)n2-c2ccc(Cl)cc2)c2ccccc21 (stereo not given),-1.08,-0.89
C[C@H](N)[C@H](O)c1ccc(O)c(O)c1,nt,8.24*
C[C@@H]1NCCc2cc(O)c(O)cc21,nt,19.3*
CN1CSC2=C(C#N)C(c3cccc(Br)c3)CC(=O)N2C1 (stereo not given),5.23*,0.16
COc1cc2c(cc1O)C[C@H]1c3c(cc(O)c(OC)c3-2)CCN1C,nt,12.9*
SMILES,CDC25B-CDK2 inh,HIV TAR-Tat
CN1CCN(C(=O)Cc2ccc(NC3=NC4CS(=O)(=O)CC4S3)cc2)CC1 (stereo not given),-0.32,nt
Fc1cccc(CNCCc2c[nH]c3ccccc23)c1,8.01*,0.87
COc1ccc(C2N3CCCN23)cc1Br (stereo not given),1.88,0.31
CCc1ccc(CNCCc2c[nH]c3ccccc23)cc1,-0.73,0.71
CCOC(=O)C12C(=O)Oc3ccc(Br)cc3C1C2(CC)C(=O)c1ccccc1 (stereo not given),15.2*,0.21
O=C(Nc1ccccc1)Nc1cnns1,20.2*,-0.51
c1ccc(CNCCc2c[nH]c3ccccc23)cc1,1.29,-0.73
Cc1ccc(-n2nc(C)c3c2NC(=O)CSC3c2ccc(Br)cc2)cc1 (stereo not given),-1.2,0.11
CCCC(C)n1[nH]c(=O)c2c1NC(=O)CSC2c1ccc(F)cc1 (stereo not given),-2.14,0.44
CN1CCc2nc(SCc3cccnc3)c(C#N)cc2C1,19*,-2.45
CCCOc1ccc(C2SCC(=O)Nc3c2c(=O)[nH]n3C(CC)CC)cc1 (stereo not given),2.2,2.23
CCC1(C(=O)c2ccc(Cl)cc2)C2c3cc(Br)ccc3OC(=O)C21C(=O)OC (stereo not given),1.81,0.26
COC(=O)c1sc2nc3c(cc2c1N)CN(C)CC3,0.56,-0.26
Cc1cccc(CNCCc2c[nH]c3ccccc23)c1,15.7*,0.75
Cc1ccccc1CN1CCCN(Cc2ccccc2F)S1(=O)=O,nt,0.64
CNCCc1c[nH]c2ccccc12,-0.91,nt
N#CC1=C(N)Oc2c(c(=O)oc3ccccc23)C1c1cccc(Br)c1 (stereo not given),-1.98,nt
CN1CCc2cc(O)cc3c2[C@H]1Cc1ccc(O)c(O)c1-3,-0.62,nt
CCC(CC)n1[nH]c(=O)c2c1NC(=O)CSC2c1ccc(OC)cc1 (stereo not given),-2.16,2.8
COc1cc2c(cc1O)C(C)NCC2 (stereo not given),nt,0.43
NC(N)=N/N=C/c1ccc(/C=N/N=C(N)N)cc1,7.64*,nt
c1ccc2c(c1)[nH]c1cnccc12,nt,3.31
Cn1c(=O)c2ncnnc2n(C)c1=O,-1.33,nt
